± gives the standard deviation.
Key:
Conditions in all cases: modulator concentration 10 µM
[1] = system: RAW-Dual (murine macrophage reporter line); assay: NF-kB reporter (SEAP) activity fold change vs agonist alone; higher = enhanced NF-kB activity
Method in brief: (§1)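 Compound reached 10 μM final in each well by pin transfer, onto RAW-Dual murine macrophage reporter cells seeded at 50 000 per well in 384-well plates. After 1 hour at 37 °C, the cells were stimulated overnight with a PRR agonist. SEAP in the supernatant was read with QUANTI-Blue at 620 nm absorbance for NF-κB, and Lucia luciferase was read with QUANTI-Luc luminescence for IRF. Each signal was turned into fold change against the mean agonist-only control on the same plate, and two replicate plates were averaged with propagated errors.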

[2] = system: RAW-Dual (murine macrophage reporter line); assay: IRF reporter (Lucia luciferase) activity fold change vs agonist alone; higher = enhanced IRF activity
Method in brief: as §1

[3] = system: RAW-Dual (murine macrophage reporter line); assay: viability score (confluency relative to resting cells, overnight) (fraction); higher = more viable, active = viable (0.7 or more)
Method in brief: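 In 384-well plates, RAW-Dual macrophages received compound at a final 10 μM overnight. Two confluency masks were then made with IncuCyte software from IncuCyte images of all imaged wells. The viability score is defined as confluency relative to resting cells. Passing the cutoff required both masks to lie above 70% of resting cells.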

[4] = agonist: CpG ODN 1826 0.5 ug/mL

Structure (SMILES) | NF-kB reporter [1, 4] | NF-kB reporter ([1]; agonist: LPS 0.1 ug/mL) | NF-kB reporter ([1]; agonist: MPLA […]) | IRF reporter ([2]; agonist: 3'3'-cGAMP 10 ug/mL) | IRF reporter ([2]; agonist: LPS 0.1 ug/mL) | IRF reporter ([2]; agonist: MPLA […]) | viability score [3]
Cl.O=C(c1ccc(OCCN2CCCCC2)cc1)c1c(-c2ccc(O)cc2)sc2cc(O)ccc12 | 0.106 ± 0.015 | 1.14 ± 0.27 | 2.12 ± 0.12 | 0.55 ± 0.023 | 0.901 ± 0.24 | 1.5 ± 0.18 | 0.254 (inactive)
COc1ccc(OC)c(CN2CCCC(O)C2)c1 (centres undefined) | 1.19 ± 0.075 | 1.01 ± 0.081 | 0.942 ± 0.027 | 0.963 ± 0.055 | 1.07 ± 0.061 | 1.06 ± 0.1 | 1 (active)
CCOC(=O)C1=C(C)NC(C)=C(C(=O)OCC)C1c1ccc(N(C)C)cc1 | 1.14 ± 0.13 | 1.07 ± 0.071 | 1.24 ± 0.069 | 0.855 ± 0.16 | 1.04 ± 0.095 | 0.94 ± 0.24 | 0.996 (active)
O=C(NCCCCNC(=O)c1cncc(Br)c1)c1cncc(Br)c1 | 0.947 ± 0.053 | 0.973 ± 0.095 | 0.907 ± 0.075 | 0.946 ± 0.038 | 1.37 ± 0.093 | 1.16 ± 0.24 | 0.991 (active)
CCOc1ccc(Cc2cc([C@@H]3O[C@H](SC)[C@@H](O)[C@H](O)[C@H]3O)ccc2Cl)cc1 | 0.968 ± 0.25 | 1.27 ± 0.072 | 1.06 ± 0.098 | 1.03 ± 0.053 | 0.957 ± 0.18 | 1.07 ± 0.11 | 0.694 (inactive)
Cc1cccc(Oc2ccc(NC(=O)c3ccco3)cc2)c1C | 0.683 ± 0.049 | 0.992 ± 0.12 | 1.12 ± 0.049 | 0.483 ± 0.054 | 0.965 ± 0.085 | 1.44 ± 0.22 | 0.991 (active)
CC(C)CCn1c(COc2ccccc2)nc2ccccc21 | 0.892 ± 0.067 | 1.02 ± 0.078 | 0.995 ± 0.028 | 0.914 ± 0.033 | 1.04 ± 0.048 | 1.09 ± 0.1 | 0.999 (active)
COc1cc2c(cc1OC)CN(CCc1ccc(NC(=O)c3cccc4c(=O)c5cccc(OC)c5[nH]c34)cc1)CC2 | 0.0904 ± 0.022 | 1.43 ± 0.075 | 1.2 ± 0.088 | 0.132 ± 0.0091 | 1.42 ± 0.26 | 1.6 ± 0.15 | 0.971 (active)
O=C(NCC(F)(F)F)c1ccc(OCC2CCOCC2)nc1 | 0.911 ± 0.044 | 0.87 ± 0.093 | 1.09 ± 0.064 | 0.937 ± 0.044 | 1.3 ± 0.24 | 1.51 ± 0.46 | 0.993 (active)
COc1ccc(CNCc2cccc3ccccc23)cc1OC | 0.482 ± 0.04 | 0.912 ± 0.094 | 0.966 ± 0.042 | 0.832 ± 0.15 | 1.06 ± 0.086 | 1.16 ± 0.21 | 0.997 (active)
CC(C)(C)C(=O)C(Oc1ccc(Cl)cc1)n1ccnc1 (centres undefined) | 1.3 ± 0.33 | 0.983 ± 0.33 | 1.08 ± 0.13 | 1.07 ± 0.044 | 1.31 ± 0.36 | 1.34 ± 0.1 | 0.892 (active)
CC1(C)OC(=O)C=CC2(C)C1CC(O)C1(C)C2CCC2(C)C(c3ccoc3)OC(=O)C3OC321 (centres undefined) | 1.29 ± 0.35 | 1.1 ± 0.11 | 1.06 ± 0.14 | 0.944 ± 0.032 | 1.22 ± 0.15 | 1.24 ± 0.17 | 0.99 (active)
